Results filed as inconclusive are left out. Active and inactive are the calls of the source. The calls were made as follows, unless noted: active = hit-call score of the fitted dose curve at least 0.9, where 1 is the maximum; inactive = score below 0.9.

A short description of test [1]: ATG_AP_2_CIS: Attagene CIS-FACTORIAL HepG2 Assay for human Activator Protein 2 (AP-2) (AID 2282932). The settings on record: HepG2 AP-2 cis-reporter, Attagene transcription factor profiling; actives raise or lower the signal. The procedure, abridged: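 Assay in transfected HepG2 with promoter-regulated reporters, 24 h incubation after dosing. Signal is reporter mRNA fluorescence (RT-PCR, capillary electrophoresis), analysed for both increases and decreases relative to DMSO controls.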

The nature of test [2]: ATG_Ets_CIS: Attagene CIS-FACTORIAL HepG2 Assay for human Erythroblast Transformation Specific (ETS) (AID 2282941). The settings on record: HepG2 ETS cis-reporter transcription, actives raise or lower the signal. The procedure, abridged:
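Endogenous transcription factor activity read as reporter mRNA via RT-PCR and capillary electrophoresis, with gain or loss fitted bidirectionally against DMSO. Human HepG2 liver cells, transiently transfected CIS reporter constructs, 24 h exposure.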

Test [3] concerns the target Hepatocyte nuclear factor 3-beta (Homo sapiens) (UniProt Q9Y261). In words: ATG_FoxA2_CIS: Attagene CIS-FACTORIAL HepG2 Assay for human Forkhead box A2 (FOXA2) (AID 2282942). The settings on record: HepG2 cis-reporter transcription factor activity, 24 h; actives raise or lower the signal. The procedure, abridged:
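Endogenous transcription factor activity is captured via cis-element-driven reporter transcripts in transfected HepG2. Total RNA taken at 24 h post-dosing; labelled RT-PCR products resolved by capillary electrophoresis. Gain or loss fitted versus DMSO.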

Test [4] is described as follows: ATG_FoxO_CIS: Attagene CIS-FACTORIAL HepG2 Assay for human Forkhead box O (FoxO) (AID 2282943). Conditions: HepG2 Attagene cis-reporter, FoxO element, mRNA; actives raise or lower the signal. The gist of the method: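 24 h chemical exposure, HepG2 with transient cis-MRTU transfection. RNA extraction, oligo(dT) RT, reporter-specific PCR, primer-extension labelling, HpaI digestion, CE fragment analysis; bidirectional fit, DMSO baseline.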

Test [5] has as its target Hypoxia-inducible factor 1-alpha (Homo sapiens) (UniProt Q16665). In words: ATG_HIF1a_CIS: Attagene CIS-FACTORIAL HepG2 Assay for human Hypoxia Inducible Factor 1 (HIF1A) (AID 2282951). Conditions: HepG2 Attagene cis-factorial HIF1a reporter transcription; actives raise or lower the signal. The gist of the method: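 Activity is fitted in both directions relative to DMSO. Reporter transcripts are read by RT-PCR, fluorescent primer extension and capillary electrophoresis after 24 h chemical treatment. The cells are HepG2 carrying transiently transfected cis-element-driven reporter units responding to endogenous factors.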

Test [6] is described as follows: ATG_RORE_CIS: Attagene CIS-FACTORIAL HepG2 Assay for human RAR-related Orphan Receptor Element (RORE) (AID 2282959). Conditions: HepG2 Attagene cis-factorial RORE reporter, mRNA; actives raise or lower the signal. The gist of the method:
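RORE reporter transcripts reflecting endogenous factor activity were read after 24 h compound exposure of transfected HepG2 cells, using reverse transcription, PCR, fluorescent labelling and capillary electrophoresis sizing. Gain or loss fitted against DMSO.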

A short description of test [7]: ATG_TGFb_CIS: Attagene CIS-FACTORIAL HepG2 Assay for human Transforming Growth Factor (TGF) (AID 2282967). Conditions: HepG2 Attagene CIS TGFb reporter, mRNA transcription; actives raise or lower the signal. The procedure, abridged:
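HepG2 cells transiently transfected with cis-promoter-driven multiplexed reporter units; 24 h compound exposure. Reporter mRNA measured by RT-PCR, 6-FAM labeling, HpaI digestion and capillary electrophoresis; bidirectional fit versus DMSO baseline.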

For test [8], the target named is Transcriptional activator Myb (Homo sapiens) (UniProt P10242). In words: ATG_Myb_CIS: Attagene CIS-FACTORIAL HepG2 Assay for human Myeloblastosis (Myb) Proto-Oncogene Transcription Factor (AID 2282986). Conditions: HepG2 Attagene CIS-FACTORIAL Myb reporter transcription; actives raise or lower the signal. The procedure, abridged: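 Reporter mRNA is quantified by RT-PCR and capillary electrophoresis 24 h after dosing HepG2 cells transfected with cis-regulated reporter units, which track endogenous transcription factor activity. Gain and loss of signal are fitted versus DMSO baseline.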
Chain of Transcriptional activator Myb (Homo sapiens) (P10242 whole entry, looked up): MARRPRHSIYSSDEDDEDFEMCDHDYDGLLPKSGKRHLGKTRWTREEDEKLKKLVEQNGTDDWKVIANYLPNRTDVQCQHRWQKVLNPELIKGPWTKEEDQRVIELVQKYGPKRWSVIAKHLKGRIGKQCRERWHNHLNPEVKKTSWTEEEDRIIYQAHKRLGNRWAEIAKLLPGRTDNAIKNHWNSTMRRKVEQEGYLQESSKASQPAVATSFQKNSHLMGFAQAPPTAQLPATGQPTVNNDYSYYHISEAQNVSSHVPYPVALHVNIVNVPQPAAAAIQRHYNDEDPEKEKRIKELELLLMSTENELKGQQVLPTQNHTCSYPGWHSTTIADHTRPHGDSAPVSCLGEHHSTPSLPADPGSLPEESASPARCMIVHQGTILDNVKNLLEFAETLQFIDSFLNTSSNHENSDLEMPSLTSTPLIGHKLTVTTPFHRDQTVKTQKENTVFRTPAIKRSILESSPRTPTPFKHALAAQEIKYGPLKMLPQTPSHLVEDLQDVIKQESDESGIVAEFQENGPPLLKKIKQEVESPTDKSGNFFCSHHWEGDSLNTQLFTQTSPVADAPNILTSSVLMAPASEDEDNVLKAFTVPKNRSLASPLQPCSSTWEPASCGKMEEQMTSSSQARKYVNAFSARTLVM

Test [9] deals with Nuclear respiratory factor 1 (Homo sapiens) (UniProt Q16656). In words: ATG_NRF1_CIS: Attagene CIS-FACTORIAL HepG2 Assay for human Nuclear Respiratory Factor 1 (NRF1) Orphan Gene (AID 2282987). Conditions: HepG2 NRF1 cis-element reporter, Attagene multiplex; actives raise or lower the signal. The procedure, abridged: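 Endogenous NRF1-driven reporter transcription in transfected HepG2 cells after 24 h treatment. Readout: RT-PCR products, 6-FAM labelled and resolved by capillary electrophoresis; changes fitted both directions relative to DMSO.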
Chain of Nuclear respiratory factor 1 (Homo sapiens) (Q16656 whole entry, looked up): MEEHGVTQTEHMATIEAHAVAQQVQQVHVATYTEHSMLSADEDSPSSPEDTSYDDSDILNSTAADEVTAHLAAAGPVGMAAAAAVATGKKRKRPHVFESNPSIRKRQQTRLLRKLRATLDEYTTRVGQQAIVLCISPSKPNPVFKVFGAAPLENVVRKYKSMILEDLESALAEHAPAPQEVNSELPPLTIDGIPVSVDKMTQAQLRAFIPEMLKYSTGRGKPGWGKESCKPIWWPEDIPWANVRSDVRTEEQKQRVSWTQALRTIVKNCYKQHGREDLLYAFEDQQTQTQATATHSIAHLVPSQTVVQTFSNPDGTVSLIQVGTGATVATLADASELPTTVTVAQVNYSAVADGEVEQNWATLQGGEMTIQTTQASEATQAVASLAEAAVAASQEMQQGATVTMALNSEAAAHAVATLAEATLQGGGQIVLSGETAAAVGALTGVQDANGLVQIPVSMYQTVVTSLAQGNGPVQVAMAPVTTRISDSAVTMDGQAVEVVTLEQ

A short description of test [10]: ATG_NFI_CIS: Attagene CIS-FACTORIAL HepG2 Assay for human Nuclear Factor I (NFI) (AID 2282989). The settings on record: HepG2 cis-regulatory reporter, NFI response element transcription; actives raise or lower the signal. The procedure, abridged:
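HepG2 cells transiently transfected with cis-element-driven multiplexed reporter transcription units, dosed for 24 h. Reporter mRNA quantified by RT-PCR, fluorescent labelling, HpaI digestion and capillary electrophoresis; bidirectional fit versus DMSO baseline.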

Test [11] concerns the target Myc proto-oncogene protein (Homo sapiens) (UniProt P01106). In words: ATG_Myc_CIS: Attagene CIS-FACTORIAL HepG2 Assay for human Myelocytomatosis (Myc) Proto-Oncogene Transcription Factor (AID 2282990). The settings on record: HepG2, Attagene cis-reporter transcription factor activity; actives raise or lower the signal. The procedure, abridged:
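DMSO-normalised, bidirectionally fitted reporter mRNA signal. HepG2 cells transfected with cis reporter constructs, treated 24 h; transcripts detected by RT-PCR, 6-FAM primer extension and CE.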

In test [12] the target is Cellular tumor antigen p53 (Homo sapiens) (UniProt P04637). As to the kind of experiment: ATG_p53_CIS: Attagene CIS-FACTORIAL HepG2 Assay for human p53 Transcription Factor (AID 2282994). Conditions: HepG2 p53 cis-element reporter, Attagene mRNA; actives raise or lower the signal. The procedure, abridged:
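Endogenous p53 activity read in transiently transfected HepG2 from a cis-element-driven reporter transcript after 24 h exposure. RNA reverse-transcribed, PCR-amplified, fluorescently labelled and sized by capillary electrophoresis; gain or loss fitted against DMSO baseline.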

Test [13] has as its target Nuclear receptor subfamily 1 group I member 2 (Homo sapiens) (UniProt O75469). In words: ATG_PXR_TRANS: Attagene TRANS-FACTORIAL HepG2 Assay for human Pregnane X Receptor (PXR) (AID 2283008; active = hit-call score of the fitted dose curve at least 0.9, where 1 is the maximum). The gist of the method: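 Transactivation by exogenous PXR–GAL4 fusion measured as reporter transcript induction after 24 h compound treatment of transfected human HepG2 cells. Read-out via RT-PCR and capillary electrophoresis of labelled fragments, fitted upward relative to DMSO.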

A short description of test [14]: ATG_XTT_Cytotoxicity: Cytotoxicity Assessment in the Attagene TRANS-FACTORIAL HepG2 Assay (AID 2283584; active = hit-call score of the fitted dose curve at least 0.9, where 1 is the maximum). The procedure, abridged: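 24 h chemical exposure of reporter-transfected HepG2; XTT signal loss vs DMSO indicates cytotoxicity.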
Test [15] in a line: ATG_EGR_CIS: Attagene CIS-FACTORIAL HepG2 Assay for human Early Growth Response 1 (EGR1) (AID 2282938). The settings on record: HepG2 Attagene CIS-FACTORIAL EGR reporter mRNA; actives raise or lower the signal. The gist of the method:
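After 24 h compound exposure, RNA from reporter-transfected HepG2 cells was reverse-transcribed, PCR-amplified, fluorescently labelled and resolved by capillary electrophoresis. EGR1 reporter transcript changes, up or down, were fitted against DMSO, reflecting endogenous transcription-factor activity.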

Test [16] in a line: ATG_VDRE_CIS: Attagene CIS-FACTORIAL HepG2 Assay for human Vitamin D Receptor Element (VDRE) (AID 2282968). The settings on record: HepG2 VDRE cis-reporter transcription, actives raise or lower the signal. The procedure, abridged:
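Transfected HepG2 reporter cells, chemical treatment 24 h. RNA isolated, cDNA amplified with reporter-specific primers, products analysed by capillary electrophoresis. Endpoint fitted in both directions versus DMSO.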

For test [17], the target named is X-box-binding protein 1 (Homo sapiens) (UniProt P17861). As to the kind of experiment: ATG_Xbp1_CIS: Attagene CIS-FACTORIAL HepG2 Assay for human X-box Binding Protein 1 (XBP1) (AID 2282972). Conditions: HepG2 XBP1 cis-element reporter, Attagene multiplex; actives raise or lower the signal. The gist of the method:
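Reporter transcripts were quantified by RT-PCR with fluorescent primer extension and capillary electrophoresis after 24 h chemical exposure. Cells: transiently transfected HepG2 carrying cis-regulated reporter constructs; data fitted bidirectionally relative to DMSO.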

For test [18], the target named is Cellular tumor antigen p53 (Homo sapiens) (UniProt P04637). In words: TOX21_p53_BLA_p2_ratio: Tox21 HCT-116 p53 Agonism Beta-lactamase Assay, Ratio, Phase 2 (AID 2283592; active = hit-call score of the fitted dose curve at least 0.9, where 1 is the maximum). The procedure, abridged:
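DMSO-normalized, positive-direction endpoint derived from the 460 nm/530 nm FRET ratio in HCT116 p53 beta-lactamase reporter cells exposed 16 h at 37C and loaded with CCF4-AM for 2 h.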

Test [19] addresses Transcription factor E2F1 (Homo sapiens) (UniProt Q01094). In words: ATG_E2F_CIS: Attagene CIS-FACTORIAL HepG2 Assay for human E2F Transcription Factor 1 (AID 2282935). Conditions: HepG2 Attagene cis-reporter, E2F reporter RNA transcripts; actives raise or lower the signal. The procedure, abridged: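 In this cis-factorial format, endogenous factor activity drives transfected reporters in HepG2; transcripts collected at 24 h are quantified by fluorescence after RT-PCR and capillary separation.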

Test [20] can be described thus: ATG_M_61_CIS: Attagene CIS-FACTORIAL HepG2 Assay for M61 Transcription Factor (Internal Marker) (AID 2282937). The settings on record: HepG2 Attagene CIS-FACTORIAL M61 internal marker reporter; actives raise or lower the signal. The gist of the method:
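Readout is reporter mRNA by RT-PCR, fluorescent primer extension and capillary electrophoresis, with gain or loss fitted relative to DMSO. Transfected HepG2 cells carrying endogenous-TF-driven cis reporters were exposed to chemicals for 24 hours.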

Chain of Cellular tumor antigen p53 (Homo sapiens) (P04637 whole entry, looked up): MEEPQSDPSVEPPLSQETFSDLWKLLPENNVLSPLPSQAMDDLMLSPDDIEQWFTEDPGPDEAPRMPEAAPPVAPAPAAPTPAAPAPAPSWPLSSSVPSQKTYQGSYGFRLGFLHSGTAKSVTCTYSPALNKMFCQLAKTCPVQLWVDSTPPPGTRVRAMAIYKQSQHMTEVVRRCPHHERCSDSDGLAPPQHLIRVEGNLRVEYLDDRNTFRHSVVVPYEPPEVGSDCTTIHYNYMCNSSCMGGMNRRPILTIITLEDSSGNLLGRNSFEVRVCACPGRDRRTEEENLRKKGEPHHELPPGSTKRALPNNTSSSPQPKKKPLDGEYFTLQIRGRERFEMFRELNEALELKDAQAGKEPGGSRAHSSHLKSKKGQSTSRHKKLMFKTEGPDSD
Chain of Transcription factor E2F1 (Homo sapiens) (Q01094 whole entry, looked up): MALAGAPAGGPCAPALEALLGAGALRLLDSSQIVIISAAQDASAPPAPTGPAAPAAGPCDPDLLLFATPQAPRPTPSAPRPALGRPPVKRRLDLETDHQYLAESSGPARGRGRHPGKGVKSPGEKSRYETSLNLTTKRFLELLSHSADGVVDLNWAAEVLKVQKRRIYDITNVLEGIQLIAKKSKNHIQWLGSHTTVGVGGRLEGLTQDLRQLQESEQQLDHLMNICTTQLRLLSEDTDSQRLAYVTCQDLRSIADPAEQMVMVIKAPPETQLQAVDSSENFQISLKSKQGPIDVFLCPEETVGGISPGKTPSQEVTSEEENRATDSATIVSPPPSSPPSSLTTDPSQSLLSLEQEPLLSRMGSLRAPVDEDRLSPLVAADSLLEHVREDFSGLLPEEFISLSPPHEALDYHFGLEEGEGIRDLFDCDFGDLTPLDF
Chain of Nuclear receptor subfamily 1 group I member 2 (Homo sapiens) (O75469 whole entry, looked up, the tested form may be a part): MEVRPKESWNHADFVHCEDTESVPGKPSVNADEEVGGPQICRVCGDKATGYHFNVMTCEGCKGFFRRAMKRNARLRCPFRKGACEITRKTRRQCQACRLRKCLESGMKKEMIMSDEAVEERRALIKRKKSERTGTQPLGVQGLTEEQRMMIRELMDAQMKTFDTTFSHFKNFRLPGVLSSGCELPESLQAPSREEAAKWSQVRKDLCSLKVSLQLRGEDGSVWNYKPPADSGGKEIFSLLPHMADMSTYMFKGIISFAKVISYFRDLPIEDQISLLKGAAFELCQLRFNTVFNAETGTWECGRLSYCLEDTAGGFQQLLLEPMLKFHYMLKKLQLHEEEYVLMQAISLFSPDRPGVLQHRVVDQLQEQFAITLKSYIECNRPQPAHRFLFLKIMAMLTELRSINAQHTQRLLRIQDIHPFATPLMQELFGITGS
Chain of Hypoxia-inducible factor 1-alpha (Homo sapiens) (Q16665 whole entry, looked up): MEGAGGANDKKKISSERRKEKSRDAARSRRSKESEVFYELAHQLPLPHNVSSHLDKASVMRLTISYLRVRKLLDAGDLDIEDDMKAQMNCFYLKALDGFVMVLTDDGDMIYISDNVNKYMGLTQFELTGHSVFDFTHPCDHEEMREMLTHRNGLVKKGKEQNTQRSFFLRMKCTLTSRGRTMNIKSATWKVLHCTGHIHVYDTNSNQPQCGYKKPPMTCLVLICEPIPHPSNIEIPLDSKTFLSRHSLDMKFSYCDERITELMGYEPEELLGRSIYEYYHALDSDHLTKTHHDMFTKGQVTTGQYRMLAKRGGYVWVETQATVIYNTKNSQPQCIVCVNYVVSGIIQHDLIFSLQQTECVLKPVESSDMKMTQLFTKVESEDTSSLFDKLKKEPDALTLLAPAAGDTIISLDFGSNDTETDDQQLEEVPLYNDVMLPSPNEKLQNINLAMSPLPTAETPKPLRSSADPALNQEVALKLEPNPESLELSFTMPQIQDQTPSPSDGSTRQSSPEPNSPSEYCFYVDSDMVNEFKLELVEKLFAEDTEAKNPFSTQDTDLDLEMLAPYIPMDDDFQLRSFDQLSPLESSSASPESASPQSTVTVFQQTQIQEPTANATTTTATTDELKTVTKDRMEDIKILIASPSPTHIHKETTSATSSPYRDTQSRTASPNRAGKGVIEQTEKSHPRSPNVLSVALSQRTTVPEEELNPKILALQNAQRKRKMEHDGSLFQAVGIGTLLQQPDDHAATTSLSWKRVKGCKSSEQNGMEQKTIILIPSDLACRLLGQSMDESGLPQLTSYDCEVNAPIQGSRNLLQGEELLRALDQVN
Chain of Myc proto-oncogene protein (Homo sapiens) (P01106 whole entry, looked up): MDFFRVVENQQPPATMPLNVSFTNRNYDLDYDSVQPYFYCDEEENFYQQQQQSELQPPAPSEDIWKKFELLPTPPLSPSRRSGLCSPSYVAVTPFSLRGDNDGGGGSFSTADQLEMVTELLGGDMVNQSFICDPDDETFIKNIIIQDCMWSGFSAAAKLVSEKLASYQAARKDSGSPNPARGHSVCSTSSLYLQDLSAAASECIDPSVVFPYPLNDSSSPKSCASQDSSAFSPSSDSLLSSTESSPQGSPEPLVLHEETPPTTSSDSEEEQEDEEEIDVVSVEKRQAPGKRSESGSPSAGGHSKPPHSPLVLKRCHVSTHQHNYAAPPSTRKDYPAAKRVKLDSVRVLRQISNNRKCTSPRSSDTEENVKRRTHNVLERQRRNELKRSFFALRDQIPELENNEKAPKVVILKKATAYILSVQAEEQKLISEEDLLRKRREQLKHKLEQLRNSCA
Chain of Hepatocyte nuclear factor 3-beta (Homo sapiens) (Q9Y261 whole entry, looked up): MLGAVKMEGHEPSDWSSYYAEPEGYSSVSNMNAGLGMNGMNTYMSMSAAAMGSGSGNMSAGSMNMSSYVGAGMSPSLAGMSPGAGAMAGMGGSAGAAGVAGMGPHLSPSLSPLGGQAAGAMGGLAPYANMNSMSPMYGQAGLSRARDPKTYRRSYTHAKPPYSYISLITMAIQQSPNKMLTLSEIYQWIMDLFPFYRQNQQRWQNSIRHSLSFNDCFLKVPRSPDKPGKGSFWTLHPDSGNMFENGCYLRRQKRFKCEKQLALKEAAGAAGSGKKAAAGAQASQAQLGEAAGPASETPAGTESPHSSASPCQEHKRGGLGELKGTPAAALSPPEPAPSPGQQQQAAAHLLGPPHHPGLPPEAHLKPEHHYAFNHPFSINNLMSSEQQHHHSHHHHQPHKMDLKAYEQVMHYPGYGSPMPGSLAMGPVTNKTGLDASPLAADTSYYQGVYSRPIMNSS
Chain of X-box-binding protein 1 (Homo sapiens) (P17861 whole entry, looked up): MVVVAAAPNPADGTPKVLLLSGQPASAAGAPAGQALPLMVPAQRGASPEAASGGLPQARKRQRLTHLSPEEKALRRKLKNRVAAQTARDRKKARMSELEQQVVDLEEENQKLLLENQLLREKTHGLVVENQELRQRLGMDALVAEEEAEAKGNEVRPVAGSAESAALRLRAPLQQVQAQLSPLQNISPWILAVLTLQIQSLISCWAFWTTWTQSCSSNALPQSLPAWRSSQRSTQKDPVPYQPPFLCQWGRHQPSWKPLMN

Take `CCC(C)C1N=C(C)C(C)S1` (configuration not stated): the compound was called inactive in test [1], in test [2], in test [3], in test [4], in test [5] and in test [6]. The call in [7], in test [8], in test [9], in [10], in [11] and in [12] was inactive. Moreover, the compound was classed as inactive in test [14]. Further, the AC50 in [13] is 4.45 µM (active).

`C/C=C(\C)C(=O)OCC/C=C\CC`: the result in test [1], in test [15], in test [2], in test [3], in [5] and in test [6] was inactive. Further, the call in test [7], in test [16], in test [17], in test [8], in test [9] and in [10] was inactive. In addition, the call in test [12], in test [13] and in test [18] was inactive.

For `CC(=O)CCc1ccccc1`, the compound was classed as inactive in [1], in [19], in test [3], in test [4], in test [5] and in test [6]. Moreover, the outcome in test [7], in [16], in [8], in [9], in [10] and in test [12] was inactive. The compound was classed as inactive in [13], in [14] and in [18].

Turning to `CCCCCCCC#N`, the compound was called inactive in test [1], in [19], in test [20], in test [15], in [3] and in test [4]. Further, the compound was classed as inactive in test [5], in test [6], in test [7], in test [16], in test [17] and in test [8]. Also, the compound was classed as inactive in test [9], in test [10], in test [11], in test [13] and in test [14].

On to `NC(=O)c1ccc(N)cc1`, for which the compound was classed as inactive in [1], in [19], in test [15], in test [2], in test [3] and in test [5]. The outcome in test [6], in test [7], in [16], in test [8], in test [9] and in test [10] was inactive. The outcome in test [11], in test [12], in test [14] and in test [18] was inactive.

For the origin of these results see PubChem BioAssay (EPA / NIEHS).
